Measured values taken from the supplement of paper PMC10849652.
Of roughly 7,900 targets only a part is listed; those with a hit were picked by preference. About 0.6% of all pairs of compound and target were hits. Values without a mark were called inactive.

Key:
Experiment in all cases: log2 fold change, soluble protein after heating vs DMSO (PISA); higher = thermal stabilisation; K562 cells, 10 uM, 30 min; active = over 0.2 and 3.5 SD of the protein, either way, in both replicates (recomputed)
[1] = compound: COC1=CC=C(C=C1)CN2C=CC3=C2C=C(C=C3)C(=O)NO
Procedure, shortened: (§1)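 K562 cells (2×10^6 cells/mL) were treated with 10 μM compound for 30 min, and aliquots were heated for 3 min over 48°C-58°C. Pooled aliquots were extracted in PBS with 0.5% NP-40 at 4°C, and the supernatant after 21,000xg for 90 min was measured by TMTpro 16plex LC-MS/MS with channel sums equalised. Reported thermal stability, relative to control samples and from duplicates, is a log2 fold change.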

filanesib = compound: CON(C)C(=O)N1N=C(c2cc(F)ccc2F)S[C@@]1(CCCN)c1ccccc1 [filanesib]
Procedure, shortened: as §1

zotarolimus = compound: CO[C@H]1C[C@@H]2CC[C@@H](C)[C@@](O)(O2)C(=O)C(=O)N2CCCC[C@H]2C(=O)O[C@H]([C@H](C)C[C@@H]2CC[C@H](n3cnnn3)[C@H](OC)C2)CC(=O)[C@H](C)/C=C(\C)[C@@H](O)[C@@H](OC)C(=O)[C@H](C)C[C@H](C)/C=C/C=C/C=C/1C [zotarolimus]
Procedure, shortened: as §1

idasanutlin = compound: COc1cc(C(=O)O)ccc1NC(=O)[C@@H]1N[C@@H](CC(C)(C)C)[C@](C#N)(c2ccc(Cl)cc2F)[C@H]1c1cccc(Cl)c1F [idasanutlin]
Procedure, shortened: as §1

alisertib = compound: COc1cc(Nc2ncc3c(n2)-c2ccc(Cl)cc2C(c2c(F)cccc2OC)=NC3)ccc1C(=O)O [alisertib]
Procedure, shortened: as §1

[2] = compound: COc1cc2nc(-c3cc(F)ccc3O)nc(N[C@@H]3CNC[C@H]3C(C)(C)O)c2cc1OC
Procedure, shortened: as §1

gefitinib = compound: COc1cc2ncnc(Nc3ccc(F)c(Cl)c3)c2cc1OCCCN1CCOCC1 [gefitinib]
Procedure, shortened: as §1

[3] = compound: COc1cccc2cc(-c3nc([C@H]4CC[C@H](C(=O)O)CC4)n4ncnc(N)c34)[nH]c12
Procedure, shortened: as §1

lapatinib = compound: CS(=O)(=O)CCNCc1ccc(-c2ccc3ncnc(Nc4ccc(OCc5cccc(F)c5)c(Cl)c4)c3c2)o1 [lapatinib]
Procedure, shortened: as §1

pictilisib = compound: CS(=O)(=O)N1CCN(Cc2cc3nc(-c4cccc5[nH]ncc45)nc(N4CCOCC4)c3s2)CC1 [pictilisib]
Procedure, shortened: as §1

[4] = compound: CS(=O)(=O)c1ccc(-c2cnc(N)c(C(=O)Nc3ccccc3)n2)cc1
Procedure, shortened: as §1

crizotinib = compound: C[C@@H](Oc1cc(-c2cnn(C3CCNCC3)c2)cnc1N)c1c(Cl)ccc(F)c1Cl [crizotinib]
Procedure, shortened: as §1

[5] = compound: C[C@@H]1COCCN1C2=NC(=NC(=C2)C3(CC3)S(=O)(=O)C)C4=C5C=CNC5=CC=C4
Procedure, shortened: as §1

[6] = compound: C[C@H](C1=CC=C(C=C1)C(=O)NC2=C3C=CNC3=NC=C2)N
Procedure, shortened: as §1

duvelisib = compound: C[C@H](Nc1ncnc2nc[nH]c12)c1cc2cccc(Cl)c2c(=O)n1-c1ccccc1 [duvelisib]
Procedure, shortened: as §1

gandotinib = compound: Cc1cc(Nc2cc(CN3CCOCC3)c3nc(C)c(Cc4ccc(Cl)cc4F)n3n2)n[nH]1 [gandotinib]
Procedure, shortened: as §1

tozasertib = compound: Cc1cc(Nc2cc(N3CCN(C)CC3)nc(Sc3ccc(NC(=O)C4CC4)cc3)n2)n[nH]1 [tozasertib]
Procedure, shortened: as §1

[7] = compound: Cc1cc(SCc2sc(-c3ccc(C(F)(F)F)cc3)nc2C)ccc1OCC(=O)O
Procedure, shortened: as §1

doramapimod = compound: Cc1ccc(-n2nc(C(C)(C)C)cc2NC(=O)Nc2ccc(OCCN3CCOCC3)c3ccccc23)cc1 [doramapimod]
Procedure, shortened: as §1

ispinesib = compound: Cc1ccc(C(=O)N(CCCN)[C@@H](c2nc3cc(Cl)ccc3c(=O)n2Cc2ccccc2)C(C)C)cc1 [ispinesib]
Procedure, shortened: as §1

Sequence of UniProt Q16850 (Q16850 whole entry, looked up): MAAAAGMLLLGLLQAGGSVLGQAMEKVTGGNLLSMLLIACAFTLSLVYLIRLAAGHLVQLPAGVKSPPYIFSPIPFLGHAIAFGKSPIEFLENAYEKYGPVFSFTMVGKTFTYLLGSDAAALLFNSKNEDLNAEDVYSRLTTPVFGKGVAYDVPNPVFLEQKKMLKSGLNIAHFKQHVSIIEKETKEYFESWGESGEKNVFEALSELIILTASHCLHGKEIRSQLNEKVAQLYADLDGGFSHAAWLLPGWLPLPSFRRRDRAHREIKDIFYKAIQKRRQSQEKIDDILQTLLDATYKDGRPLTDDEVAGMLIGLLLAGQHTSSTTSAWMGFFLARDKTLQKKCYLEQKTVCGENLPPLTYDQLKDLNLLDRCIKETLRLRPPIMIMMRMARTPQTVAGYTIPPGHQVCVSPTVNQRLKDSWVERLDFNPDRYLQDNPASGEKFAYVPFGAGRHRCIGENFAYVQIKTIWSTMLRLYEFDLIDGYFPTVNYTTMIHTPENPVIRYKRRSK
Sequence of UniProt Q9H773 (Q9H773 whole entry, looked up): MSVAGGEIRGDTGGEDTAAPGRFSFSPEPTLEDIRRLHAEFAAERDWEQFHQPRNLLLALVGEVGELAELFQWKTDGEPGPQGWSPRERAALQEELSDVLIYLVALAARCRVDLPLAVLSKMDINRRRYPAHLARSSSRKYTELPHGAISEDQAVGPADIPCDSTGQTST
Sequence of UniProt Q03468 (Q03468 whole entry, looked up): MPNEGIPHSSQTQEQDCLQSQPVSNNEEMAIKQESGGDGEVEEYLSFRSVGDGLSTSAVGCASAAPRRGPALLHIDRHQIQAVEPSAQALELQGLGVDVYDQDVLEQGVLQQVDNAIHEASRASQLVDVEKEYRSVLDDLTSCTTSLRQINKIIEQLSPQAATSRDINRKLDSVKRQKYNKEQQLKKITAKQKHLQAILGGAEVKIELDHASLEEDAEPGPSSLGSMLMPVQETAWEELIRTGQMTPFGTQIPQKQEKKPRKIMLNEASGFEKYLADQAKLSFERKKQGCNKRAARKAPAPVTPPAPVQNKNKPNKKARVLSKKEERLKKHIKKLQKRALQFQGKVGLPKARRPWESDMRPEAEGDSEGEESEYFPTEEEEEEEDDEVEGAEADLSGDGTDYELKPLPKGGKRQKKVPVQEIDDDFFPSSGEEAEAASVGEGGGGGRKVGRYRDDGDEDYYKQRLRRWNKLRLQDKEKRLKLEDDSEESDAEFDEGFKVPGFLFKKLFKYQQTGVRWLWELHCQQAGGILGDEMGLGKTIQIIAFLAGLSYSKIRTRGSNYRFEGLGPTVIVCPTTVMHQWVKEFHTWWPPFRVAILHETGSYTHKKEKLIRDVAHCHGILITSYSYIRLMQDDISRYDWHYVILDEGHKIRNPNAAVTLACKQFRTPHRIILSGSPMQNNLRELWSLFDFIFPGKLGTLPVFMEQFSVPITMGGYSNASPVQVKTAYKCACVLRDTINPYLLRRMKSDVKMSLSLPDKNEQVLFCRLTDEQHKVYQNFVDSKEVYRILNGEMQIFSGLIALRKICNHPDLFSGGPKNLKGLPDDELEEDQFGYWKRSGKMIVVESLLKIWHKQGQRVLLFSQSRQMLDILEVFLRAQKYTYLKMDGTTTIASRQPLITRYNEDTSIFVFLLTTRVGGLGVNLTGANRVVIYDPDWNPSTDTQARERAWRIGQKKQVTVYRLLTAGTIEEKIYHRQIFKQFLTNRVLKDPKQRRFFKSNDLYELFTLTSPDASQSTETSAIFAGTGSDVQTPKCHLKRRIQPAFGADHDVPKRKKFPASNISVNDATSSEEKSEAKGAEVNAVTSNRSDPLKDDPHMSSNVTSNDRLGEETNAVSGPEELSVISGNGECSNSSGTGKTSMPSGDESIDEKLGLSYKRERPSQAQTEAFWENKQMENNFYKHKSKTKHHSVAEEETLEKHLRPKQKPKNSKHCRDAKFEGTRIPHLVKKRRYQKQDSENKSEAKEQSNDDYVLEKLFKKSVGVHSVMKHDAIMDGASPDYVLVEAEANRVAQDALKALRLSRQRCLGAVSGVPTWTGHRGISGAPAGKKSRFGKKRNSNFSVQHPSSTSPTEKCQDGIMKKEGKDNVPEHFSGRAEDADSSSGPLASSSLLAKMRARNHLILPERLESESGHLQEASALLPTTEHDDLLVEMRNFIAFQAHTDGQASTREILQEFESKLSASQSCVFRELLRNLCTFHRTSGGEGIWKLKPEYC
Sequence of UniProt Q9GZT9 (Q9GZT9 whole entry, looked up): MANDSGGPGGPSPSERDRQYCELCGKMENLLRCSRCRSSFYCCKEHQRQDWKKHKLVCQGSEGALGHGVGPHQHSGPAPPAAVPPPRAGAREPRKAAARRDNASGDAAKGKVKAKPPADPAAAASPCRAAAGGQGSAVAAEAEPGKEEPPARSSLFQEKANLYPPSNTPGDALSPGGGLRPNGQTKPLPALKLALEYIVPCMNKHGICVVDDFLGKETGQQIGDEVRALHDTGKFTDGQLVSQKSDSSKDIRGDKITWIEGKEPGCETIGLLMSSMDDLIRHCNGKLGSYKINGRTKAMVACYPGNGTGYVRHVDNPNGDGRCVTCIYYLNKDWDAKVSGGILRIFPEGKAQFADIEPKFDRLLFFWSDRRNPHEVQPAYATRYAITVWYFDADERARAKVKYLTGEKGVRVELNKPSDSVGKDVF
Sequence of UniProt Q6P2E9 (Q6P2E9 whole entry, looked up): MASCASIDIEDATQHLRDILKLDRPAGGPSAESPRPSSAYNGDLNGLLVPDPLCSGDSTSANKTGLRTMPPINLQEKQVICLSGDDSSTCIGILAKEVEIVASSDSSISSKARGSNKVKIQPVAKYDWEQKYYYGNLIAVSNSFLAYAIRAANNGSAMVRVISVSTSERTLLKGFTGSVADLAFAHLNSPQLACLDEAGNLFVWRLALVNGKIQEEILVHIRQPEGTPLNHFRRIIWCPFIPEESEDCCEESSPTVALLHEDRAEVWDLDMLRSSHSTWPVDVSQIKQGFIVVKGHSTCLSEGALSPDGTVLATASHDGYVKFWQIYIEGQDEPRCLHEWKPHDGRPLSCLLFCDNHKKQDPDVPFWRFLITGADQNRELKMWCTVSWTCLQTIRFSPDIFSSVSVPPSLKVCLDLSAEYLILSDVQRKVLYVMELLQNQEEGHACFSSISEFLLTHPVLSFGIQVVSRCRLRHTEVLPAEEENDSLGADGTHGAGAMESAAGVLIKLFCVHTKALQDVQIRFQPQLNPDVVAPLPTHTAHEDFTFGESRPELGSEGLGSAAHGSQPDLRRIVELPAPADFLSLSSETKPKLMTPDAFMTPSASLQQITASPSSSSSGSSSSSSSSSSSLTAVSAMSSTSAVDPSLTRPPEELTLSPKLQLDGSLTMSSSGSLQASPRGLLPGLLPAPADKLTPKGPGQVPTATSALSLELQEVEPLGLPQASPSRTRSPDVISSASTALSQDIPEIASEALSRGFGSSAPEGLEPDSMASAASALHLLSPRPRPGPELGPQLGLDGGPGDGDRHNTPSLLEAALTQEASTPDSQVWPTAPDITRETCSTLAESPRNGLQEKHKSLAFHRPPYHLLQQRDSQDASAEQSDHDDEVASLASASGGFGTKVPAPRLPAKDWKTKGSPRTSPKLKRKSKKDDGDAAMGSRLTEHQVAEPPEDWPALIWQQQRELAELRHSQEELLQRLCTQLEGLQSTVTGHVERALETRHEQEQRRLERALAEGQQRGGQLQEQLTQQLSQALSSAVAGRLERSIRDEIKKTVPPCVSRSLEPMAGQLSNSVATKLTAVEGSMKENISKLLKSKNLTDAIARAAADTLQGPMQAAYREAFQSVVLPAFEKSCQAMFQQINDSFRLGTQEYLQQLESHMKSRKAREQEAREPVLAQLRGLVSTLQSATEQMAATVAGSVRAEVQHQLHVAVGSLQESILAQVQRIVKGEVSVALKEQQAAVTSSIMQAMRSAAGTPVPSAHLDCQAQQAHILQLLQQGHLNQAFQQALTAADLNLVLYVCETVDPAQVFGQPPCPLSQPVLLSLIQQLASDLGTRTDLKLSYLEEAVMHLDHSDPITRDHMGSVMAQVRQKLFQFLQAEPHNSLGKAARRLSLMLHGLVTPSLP
Sequence of UniProt O75911 (O75911 whole entry, looked up): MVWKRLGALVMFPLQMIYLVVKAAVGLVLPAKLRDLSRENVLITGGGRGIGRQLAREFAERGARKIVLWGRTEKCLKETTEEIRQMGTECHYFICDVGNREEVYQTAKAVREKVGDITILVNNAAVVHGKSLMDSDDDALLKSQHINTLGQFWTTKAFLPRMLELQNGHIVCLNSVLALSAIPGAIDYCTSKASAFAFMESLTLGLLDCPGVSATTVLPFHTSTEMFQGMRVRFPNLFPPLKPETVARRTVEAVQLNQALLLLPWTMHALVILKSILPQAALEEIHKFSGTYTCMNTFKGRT
Sequence of UniProt O00148 (O00148 whole entry, looked up): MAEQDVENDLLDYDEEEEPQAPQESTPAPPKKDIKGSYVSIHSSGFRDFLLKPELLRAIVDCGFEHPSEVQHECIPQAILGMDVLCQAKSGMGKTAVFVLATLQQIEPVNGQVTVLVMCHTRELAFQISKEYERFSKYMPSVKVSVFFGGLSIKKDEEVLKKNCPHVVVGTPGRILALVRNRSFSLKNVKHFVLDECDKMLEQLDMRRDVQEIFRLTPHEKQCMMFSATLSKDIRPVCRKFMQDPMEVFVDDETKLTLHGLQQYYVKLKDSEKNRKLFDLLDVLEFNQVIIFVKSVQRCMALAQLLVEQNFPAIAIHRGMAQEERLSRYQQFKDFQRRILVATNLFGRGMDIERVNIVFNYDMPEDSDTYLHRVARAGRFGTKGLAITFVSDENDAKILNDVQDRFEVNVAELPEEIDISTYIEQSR
Sequence of UniProt P13498 (P13498 whole entry, looked up): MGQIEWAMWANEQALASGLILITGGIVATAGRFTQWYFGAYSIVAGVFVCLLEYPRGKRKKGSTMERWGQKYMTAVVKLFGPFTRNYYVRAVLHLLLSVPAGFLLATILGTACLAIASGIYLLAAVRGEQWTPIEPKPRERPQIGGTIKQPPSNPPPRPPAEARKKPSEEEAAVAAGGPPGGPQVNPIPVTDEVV

Row | Target | log2 fold change [1] | log2 fold change (filanesib) | log2 fold change (zotarolimus) | log2 fold change (idasanutlin) | log2 fold change (alisertib) | log2 fold change [2] | log2 fold change (gefitinib) | log2 fold change [3] | log2 fold change (lapatinib) | log2 fold change (pictilisib) | log2 fold change [4] | log2 fold change (crizotinib) | log2 fold change [5] | log2 fold change [6] | log2 fold change (duvelisib) | log2 fold change (gandotinib) | log2 fold change (tozasertib) | log2 fold change [7] | log2 fold change (doramapimod) | log2 fold change (ispinesib)
1 | EDC4 (UniProt Q6P2E9) | 0.018 | 0.106 | 0.001 | 0.044 | -0.028 | 0.062 | -0.004 | 0 | 0.007 | 0.006 | -0.064 | 0.179 | 0.003 | -0.092 | 0.003 | -0.18 | 0.061 | 0.033 | 0.005 | -0.031
2 | FAM50A (UniProt Q14320) | -0.019 | -0.008 | 0.026 | -0.025 | -0.003 | -0.026 | 0.039 | -0.025 | 0.022 | 0.056 | 0.009 | 0.129 | 0.026 | -0.06 | -0.03 | 0.147 | 0.089 | 0.092 | -0.061 | 0.095
3 | CTSL (UniProt P07711) | -0.143 | 0.316 (active) | -0.041 | 0.125 | -0.099 | 0.044 | 0.025 | 0.086 | 0.087 | 0.057 | 0.025 | -0.489 (active) | -0.02 | 0.021 | -0.07 | 0.006 | -0.081 | -0.013 | 0.018 | -0.199
4 | DCTPP1 (UniProt Q9H773) | 0.023 | -0.02 | 0.083 | -0.061 | -0.067 | -0.091 | 0 | 0.038 | -0.058 | -0.05 | -0.025 | 0.142 | 0.179 | -0.177 | 0.072 | -0.004 | 0.024 | -0.064 | -0.002 | 0.203
5 | F5 (UniProt P12259) | -0.032 | -0.05 | -0.051 | 0.613 (active) | -0.074 | -0.089 | 0.026 | 0.059 | 0.034 | 0.074 | 0.081 | 0.257 | -0.064 | 0.057 | -0.036 | 0.023 | 0.004 | 0.223 | 0.019 | 0.055
6 | ELOC (UniProt Q15369) | 0.007 | 0.04 | 0.096 | -0.009 | -0.009 | 0.033 | -0.006 | 0.011 | -0.002 | 0.105 | 0.038 | 0.074 | 0.279 (active) | -0.07 | 0.137 | -0.001 | 0.06 | -0.015 | 0.012 | 0.134
7 | DDX39A (UniProt O00148) | 0.135 | -0.021 | -0.017 | -0.093 | 0.066 | -0.16 | -0.015 | -0.028 | -0.007 | 0.012 | 0.062 | -0.082 | 0.079 | 0.002 | 0.051 | -0.009 | 0.043 | 0.05 | -0.069 | -0.064
8 | DNAJC7 (UniProt Q99615) | 0.037 | -0.025 | 0.07 | -0.043 | -0.044 | -0.031 | 0.068 | -0.031 | 0 | 0.014 | 0.027 | -0.014 | 0.048 | -0.028 | 0.019 | -0.088 | -0.021 | 0.095 | -0.057 | 0.001
9 | ERCC6 (UniProt Q03468) | -0.067 | -0.268 | 0.102 | -0.14 | 0.102 | -0.002 | 0.026 | -0.042 | 0.077 | -0.04 | -0.12 | 0.061 | 0.011 | -0.127 | 0.044 | 0.017 | -0.051 | -0.103 | 0.053 | 0.152
10 | DYRK1A isoform 2 (UniProt Q13627) | -0.061 | 0.01 | 0.023 | 0 | -0.03 | 0.004 | 0.007 | 0.036 | -0.034 | 0.017 | 0.008 | -0.181 | 0.045 | -0.107 | -0.025 | -0.102 | -0.051 | 0.042 | 0.014 | -0.059
11 | EGLN1 (UniProt Q9GZT9) | -0.361 (active) | -0.07 | -0.022 | -0.004 | 0.018 | 0.018 | 0.022 | -0.074 | 0.01 | 0.009 | 0.01 | -0.029 | -0.064 | -0.035 | 0.029 | -0.036 | 0.044 | 0 | -0.014 | -0.04
12 | DNAJB12 (UniProt Q9NXW2) | 0.023 | -0.024 | -0.06 | -0.006 | -0.081 | 0.023 | 0.029 | 0.006 | -0.033 | -0.051 | 0.02 | -0.029 | 0.038 | 0.035 | -0.009 | -0.073 | -0.001 | 0.097 | -0.034 | -0.227 (active)
13 | DHRS3 (UniProt O75911) | 0.13 | -0.009 | -0.056 | -0.107 | 0.008 | 0.031 | 0.067 | 0.021 | 0.065 | 0.019 | 0.083 | 0.093 | 0.115 | 0.069 | 0.027 | -0.027 | -0.089 | -0.049 | -0.037 | 0.015
14 | CYP51A1 (UniProt Q16850) | -0.035 | 0.217 | -0.11 | 0.099 | -0.025 | -0.005 | 0.009 | -0.105 | 0.401 (active) | -0.216 | 0.028 | 0.12 | -0.162 | 0.147 | -0.075 | -0.111 | -0.031 | 0 | 0.156 | 0.117
15 | CYBA (UniProt P13498) | -0.06 | -0.189 | -0.067 | 0.017 | -0.044 | -0.171 | -0.007 | 0.067 | -0.034 | -0.047 | 0.069 | -0.108 | 0.024 | -0.045 | 0.05 | -0.231 | -0.043 | 0.04 | 0.01 | -0.488 (active)
16 | DHX16 (UniProt O60231) | 0.008 | 0.096 | 0.023 | -0.03 | -0.079 | 0.028 | 0.043 | 0.04 | 0.02 | -0.012 | 0.023 | -0.013 | 0.182 | -0.03 | -0.013 | -0.06 | -0.02 | 0.053 | -0.018 | -0.01
